# Sampled rows, rich in hits. Any-hit rate of the full collection: about 1.4%.
# zVAD death inh: blocks zVAD induced death of L929 cells; L929 zVAD necroptosis rescue, ATP luminescence, 24 h; with zVAD 60 µM; viability rescue, % at 10 µM; 220,000 tested, 0.38% active;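 active = activation, scaled between plate controls, above about 75%, limit read from the data; inactive = activation under that limit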;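 also: 0% = zVAD with DMSO and 100% = DMSO alone without zVAD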
# V-ATPase pHluor: yeast V-ATPase proton transport regulation by pHLuorin; S. cerevisiae, pHLuorin cytosolic pH fluorescence; response, % at 10 µM; 350,000 tested, 0.37% active; AID 504577; in the data active = response mostly above about 7.3%, no sharp cut-off; inactive = mostly below about 5.4%; also: actives read high
# Wee1 degr inh: inhibitors of human Wee1 degradation. P30291. HeLa Luc-Wee1K328M stability, luciferase luminescence; 100% = proteasome inhibitor MG132 effect. reporter increase, % at 5 µM. 220,000 tested, 1.2% active. AID 1321;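 active = activation above the mean of all tested compounds plus 3 SD, set per screening run, cut at about 8.8% in these data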;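 also: cells exposed to compound for 20 h before luminescence read; 0% = DMSO alone and 100% = MG132 at 30 µM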
# Target sequence (P30291 whole entry K328M): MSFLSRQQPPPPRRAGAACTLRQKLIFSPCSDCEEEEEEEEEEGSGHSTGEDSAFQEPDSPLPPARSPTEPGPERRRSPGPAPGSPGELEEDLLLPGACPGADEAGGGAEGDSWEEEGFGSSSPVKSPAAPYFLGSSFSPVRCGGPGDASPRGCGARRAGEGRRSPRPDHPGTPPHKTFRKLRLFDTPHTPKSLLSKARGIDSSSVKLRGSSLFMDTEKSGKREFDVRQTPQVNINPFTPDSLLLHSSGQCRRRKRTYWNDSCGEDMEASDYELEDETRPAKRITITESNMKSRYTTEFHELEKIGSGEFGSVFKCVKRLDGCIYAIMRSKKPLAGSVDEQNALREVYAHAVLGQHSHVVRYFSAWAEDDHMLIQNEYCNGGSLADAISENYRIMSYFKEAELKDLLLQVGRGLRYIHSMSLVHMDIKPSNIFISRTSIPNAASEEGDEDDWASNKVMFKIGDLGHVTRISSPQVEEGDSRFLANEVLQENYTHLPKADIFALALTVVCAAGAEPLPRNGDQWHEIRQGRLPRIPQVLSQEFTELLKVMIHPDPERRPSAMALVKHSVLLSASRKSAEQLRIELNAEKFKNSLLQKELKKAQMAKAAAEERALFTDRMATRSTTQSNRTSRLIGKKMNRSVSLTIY
# TNF death inh: blocks TNF-alpha induced death of Jurkat FADD-/- cells. AID 463075. activation (protection from cell death), % at 10 µM. 220,000 tested, 0.068% active. Jurkat FADD-/- TNF necroptosis rescue, ATP luminescence, 24 h; 0 = TNF only, 100 = no-TNF cells;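 active = activation, meaning protection from cell death, of at least 50% relative to plate controls; inactive = activation below 50%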;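 also: necroptosis triggered by 40 ng/mL TNF-alpha added together with compound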
# HSV augment: HSV replication enhancement | maximum fold increase | HSV replication augmentation in cells, fold increase | AID 1956 | 220,000 tested, 0.005% active; in the data active = maximum fold increase above about 1.5; tested in PC3 cells
# zVAD death conf: confirmed blocker of zVAD induced death in L929 cells | shares compounds with zVAD death inh | L929 zVAD-induced necroptosis rescue, ATP luminescence, 24 h | activation (protection from necroptosis), % at 10 µM | 760 tested, 16% active | AID 463117;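 active = mean protection from necroptosis of at least 50% over duplicate tests; inactive = mean protection below 50%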;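 also: 0% = cells with zVAD alone and 100% = vehicle cells without zVAD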
# An asterisk follows results filed as active; i = inactive; ? = inconclusive; / = not tested or not shown.
SMILES,zVAD death inh,V-ATPase pHluor,Wee1 degr inh,TNF death inh,HSV augment,zVAD death conf
C[C@@H]1CN([C@H](C)CO)C(=O)CCCn2cc(nn2)CO[C@H]1CN(C)C(=O)Nc1ccc2c(c1)OCO2,/,-2,/,/,/,/
COC(=O)c1c(C)[nH]c(O)c1C=Nc1ccc(C(C)C)cc1,82*,0,2,-1,/,4
COc1cccc(-c2nc(-c3ccccn3)no2)c1OC,0,0,-1,0,i,/
CCc1nnc(NS(=O)(=O)c2ccc(N/C=C/C(=O)c3ccc(OC)cc3)cc2)s1,79*,-3,6,0,i,2
NC(=O)NOCc1ccc(Cl)cc1Cl,84*,-1,0,2,i,26
CC(OC(=O)c1cccc(-n2cnnn2)c1)C(=O)Nc1ccc(F)c(F)c1F (stereo not drawn),/,10,/,/,/,/
Cc1nnsc1SCCNC(=O)Nc1ccc(Cl)cc1,79*,-2,2,3,i,5
COc1ccc(C(=O)c2ccc(N3CCOCC3)c([N+](=O)[O-])c2)cc1,-1,1,-2,-4,i,/
CCN(c1ccccc1)S(=O)(=O)c1ccc(Oc2ccc(-n3ccnc3)cc2)nc1,87*,1,-3,1,i,1
N/C(=N\OC(=O)c1ccc(=O)n(Cc2ccccc2)c1)c1ccccn1,1,2,-5,-2,i,/
O=C(Nc1nccs1)c1ccc(-c2ccc(F)cc2)o1,83*,-4,1,5,i,1
CCOC(=O)NC(=O)/C(N=Nc1cc(C)cc(C)c1)=C(\C)O,1,-1,-1,-1,i,/
Cn1cc(C(=O)N/N=C/c2cccs2)c2ccccc21,81*,0,2,-3,i,5
COc1cc(NC(=O)Cn2nnc(-c3ccncc3)n2)cc(OC)c1,77*,1,-1,-4,i,30
COc1ccc(/C=N/Nc2ncc(Br)cn2)c(OC)c1,85*,7,-2,20,i,1
Cc1ccc(-c2ccc(CN3C(CC(C)C)C(=O)N(Cc4cn(CCC5OCCCO5)nn4)CCS3(=O)=O)cc2)cc1 (stereo not drawn),/,0,/,/,/,/
O=C(CSc1cccc[n+]1[O-])N1CCc2ccccc21,0,3,0,-1,i,/
CCOc1ccccc1NC(=O)CSc1nnnn1-c1ccc(C(=O)OC)cc1,77*,-1,0,-3,i,0
O=S(=O)(Cc1ccc(Cl)cc1)NCc1cccnc1,0,-4,3,4,i,/
Cc1cccc(C)c1OC1(c2ccccc2)OC(=O)c2ccccc21 (stereo not drawn),0,0,-1,-4,i,/
O=C(CNC(=O)c1ccco1)NCC(=O)OCc1cccc(Cl)c1,0,-4,2,-1,i,/
CCOC(=O)Cc1csc(NC(=O)COc2ccc(C)cc2)n1,3,1,2,0,i,/
CSc1ccccc1OCc1cc(C(=O)NC(C)Cn2cncn2)no1 (stereo not drawn),/,2,/,/,/,/
CN(C)S(=O)(=O)c1cccc(NC(=O)C2Cc3ccccc3CN2C(=O)c2ccccc2)c1 (stereo not drawn),/,-1,/,/,/,/
CC1(C)C(C=C(Cl)Cl)C1C(=O)Nc1ccc(S(=O)(=O)Nc2ncccn2)cc1 (stereo not drawn),/,-2,/,/,/,/
SMILES,zVAD death inh,V-ATPase pHluor,Wee1 degr inh,TNF death inh,HSV augment,zVAD death conf
O=C(c1cccc([N+](=O)[O-])c1)n1nc(-c2ccccc2)nc1NCc1ccccc1,80*,-2,0,4,i,3
O=C(N/N=C/c1ccccc1C(=O)O)c1ccncc1,/,-4,/,/,/,/
COc1ccc(/C=C/C(=O)c2ccc[nH]2)cc1OC,89*,-3,1,20,i,42
CN=C1S/C(=C\c2cc(C)n(-c3ccccc3F)c2C)C(=O)N1C,78*,-3,-1,-13,i,6
c1ccc(COc2ccc3nocc3c2)cc1,/,6,/,/,/,/
O=C(OCC(=O)c1ccc[nH]1)C1=COCCO1,/,3,/,/,/,/
O=C(Nc1nccs1)c1ccc(S(=O)(=O)N2CCCCC2)cc1,104*,-2,4,52*,i,77*
CN(C(=O)CSc1nnc(Nc2ccccc2F)s1)C1CCS(=O)(=O)C1 (stereo not drawn),/,-3,/,/,/,/
Cc1cccc(NC(=O)Nc2ccc(F)cc2)n1,/,-2,/,/,/,/
O=C1NC(=S)S/C1=C\c1coc2ccc(O)cc2c1=O,1,0,0,-1,i,/
Cc1ccc(CN2CCCN(Cc3c(F)cccc3Cl)S2(=O)=O)cc1,/,-5,/,/,/,/
COc1ccc(NC(=S)NNC(=S)Nc2cccc(C(F)(F)F)c2)cc1,77*,2,3,0,i,6
CCN(CC)CCOc1c(Br)ccc2c1sc1nc3n(c(=O)c12)CCC3,81*,-2,1,-6,i,21
C=Cn1cc[n+](CC(=O)c2ccc(-c3ccccc3)cc2)c1,/,0,/,/,/,/
Cc1ccc(NC(=O)c2ccc(N3CCOCC3)c([N+](=O)[O-])c2)cc1S(=O)(=O)N1CCOCC1,77*,1,-1,-4,i,35
O=C(NCCc1cccc(Cl)c1)c1ccc2c(c1)OCO2,/,3,/,/,/,/
COc1ccc(Nc2ccccc2N)cc1,92*,0,-5,-9,?,24
O=C(C#Cc1ccccc1)c1ccccc1,/,-19,/,/,/,/
COC(=O)c1ccc(NC(=O)C2CCCN(S(C)(=O)=O)C2)cc1 (stereo not drawn),61,1,-3,2,i,/
COc1ccc(NC(=O)NC23CC4(C)CC(C)(CC(C)(C4)C2)C3)cc1,76*,1,1,4,i,39
O=Cc1ccc2noc(-c3ccc(F)cc3)c2c1,82*,7,7,-6,i,2
c1ccn(-c2ccc(-c3ccn[nH]3)cc2)c1,86*,-1,1,7,i,5
COc1ccccc1-n1cnc2cc(C(=O)N3CCOCC3)ccc21,/,0,/,/,/,/
Cc1cc(C(=O)N/N=C/c2ccc(-c3cccc(Cl)c3)o2)n[nH]1,75*,1,-2,23,i,7
Cn1nc(-c2ccccc2)cc1NC(=O)c1cccs1,2,0,-3,5,i,/
SMILES,zVAD death inh,V-ATPase pHluor,Wee1 degr inh,TNF death inh,HSV augment,zVAD death conf
CCn1c(COc2ccc(Cl)cc2)nnc1SCc1nc2ccccc2[nH]1,1,-4,-2,-1,i,/
Cc1cn(-c2cc(C(=O)Nc3ccc(C)c(NC(=O)C(=O)c4c[nH]c5ccccc45)c3)cc(C(F)(F)F)c2)cn1,77*,1,/,-10,i,71*
Cc1[nH][nH]c(=O)c1C(c1c(C)[nH][nH]c1=O)c1cn(C)c2ccccc12,80*,0,-1,-3,i,23
CC(C)CC(=O)Nc1nc2ccc(S(C)(=O)=O)cc2s1,81*,-15,-1,-5,i,10
O=C(Cc1ccc(F)cc1)N1CCC2(CC1)NCCc1[nH]cnc12,/,-2,/,/,/,/
COc1ccc(C(=O)C2CCN(C(=S)Nc3ccc(F)cc3)CC2)cc1,2,5,1,1,i,/

# Screening results from PubChem.
